Assay [1] concerns Plasmodium falciparum Sir2 (PF13_0152, Sir2A). Briefly: Plasmodium falciparum Sir2A binding compounds – biochemical, small-molecule microarray, 635 nm fluorescence, primary screen (AID 1098).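 Also: score merges spot fluorescence intensity with its signal-to-noise ratio.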 The note with it: fluorescence 635 nm, higher = more signal.
The nature of assay [2]: probe aDKK1 binding to arrayed compounds – biochemical, biotinylated probe, 635/667 nm fluorescence, primary screen (AID 1099).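 Also: score merges 667nm spot fluorescence with signal to noise across triplicate slides; reference of the scale not given here.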 To be noted: small-molecule microarray, higher = more signal.
Assay [3] is described as follows: probe aCHRDL2 binding to arrayed compounds – biochemical, biotinylated probe, 635/667 nm fluorescence, primary screen (AID 1100). To be noted: small-molecule microarray, higher = more signal.
A short description of assay [4]: change in splice reporter luminescence, either direction, cell-based, HEK293, spliceosome inhibition project, primary screen (AID 1101).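 Also: HEK293 cells carrying a splicing-competent luciferase reporter gene; test concentration not given here.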 The note with it: HEK293 splicing luciferase reporter, 24 h, higher = more signal, called active from +8 up or from −8 down.
The target of assay [5] is Fibroblast growth factor 10 (Homo sapiens) (UniProt O15520). Briefly: compounds binding fibroblast growth factor 10 – biochemical, small-molecule microarray, 635 nm fluorescence, primary screen (AID 1102). The note with it: FGF10 binding, fluorescence 635 nm, higher = more signal.
Assay [6] relates to glycogen synthase kinase-3 (GSK3A per assay name; protocol says GSK3B). The assay can be described thus: compounds binding glycogen synthase kinase-3 – biochemical, small-molecule microarray, 635 nm fluorescence, GSK3A, primary screen (AID 1103). Also: the record names both GSK3A and GSK3B. To be noted: fluorescence 635 nm, higher = more signal.
The target in assay [7] is Epidermal growth factor receptor (Homo sapiens) (UniProt P00533). Briefly: compounds binding epidermal growth factor receptor – biochemical, small-molecule microarray, 635 nm fluorescence, primary screen (AID 1104).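 Also: score merges 667 nm emission intensity with spot signal to noise over triplicate slides.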 To be noted: EGFR binding, higher = more signal.
In assay [8] the target is Follistatin-related protein 3 (Homo sapiens) (UniProt O95633). Briefly: compounds binding follistatin-related protein 3 – biochemical, small-molecule microarray, 635 nm fluorescence, primary screen (AID 1105).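 Also: score merges emission near 667 nm and signal to noise per printed spot across three slides.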 The note with it: FSTL3 binding, higher = more signal.
The target of assay [9] is Dickkopf-related protein 1 (Homo sapiens) (UniProt O94907). The assay can be described thus: small molecules binding DKK1 protein – biochemical, small-molecule microarray, 635 nm fluorescence scan, primary screen (AID 1106).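 Also: score merges emission near 667 nm with signal to noise over three replicate slides.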 The note with it: higher = more signal.
Assay [10] concerns Inhibin beta A chain (activin A). Briefly: small molecules binding activin A – biochemical, small-molecule microarray, 635 nm fluorescence scan, primary screen (AID 1107).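 Also: mouse activin A protein probed at 4.33 µg/mL on printed slides; score merges bound-protein fluorescence near 667 nm with spot signal-to-noise.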 The note with it: INHBA, higher = more signal.

Calls of active or inactive are those of the source.

Sequence of Fibroblast growth factor 10 (Homo sapiens) (O15520 whole entry, looked up): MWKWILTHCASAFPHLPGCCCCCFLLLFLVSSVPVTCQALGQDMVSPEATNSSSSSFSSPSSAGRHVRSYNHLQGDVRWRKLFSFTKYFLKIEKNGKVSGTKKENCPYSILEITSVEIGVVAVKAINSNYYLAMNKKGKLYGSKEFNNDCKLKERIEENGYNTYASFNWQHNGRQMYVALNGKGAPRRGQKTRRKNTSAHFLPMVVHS
Sequence of Epidermal growth factor receptor (Homo sapiens) (P00533 whole entry, looked up): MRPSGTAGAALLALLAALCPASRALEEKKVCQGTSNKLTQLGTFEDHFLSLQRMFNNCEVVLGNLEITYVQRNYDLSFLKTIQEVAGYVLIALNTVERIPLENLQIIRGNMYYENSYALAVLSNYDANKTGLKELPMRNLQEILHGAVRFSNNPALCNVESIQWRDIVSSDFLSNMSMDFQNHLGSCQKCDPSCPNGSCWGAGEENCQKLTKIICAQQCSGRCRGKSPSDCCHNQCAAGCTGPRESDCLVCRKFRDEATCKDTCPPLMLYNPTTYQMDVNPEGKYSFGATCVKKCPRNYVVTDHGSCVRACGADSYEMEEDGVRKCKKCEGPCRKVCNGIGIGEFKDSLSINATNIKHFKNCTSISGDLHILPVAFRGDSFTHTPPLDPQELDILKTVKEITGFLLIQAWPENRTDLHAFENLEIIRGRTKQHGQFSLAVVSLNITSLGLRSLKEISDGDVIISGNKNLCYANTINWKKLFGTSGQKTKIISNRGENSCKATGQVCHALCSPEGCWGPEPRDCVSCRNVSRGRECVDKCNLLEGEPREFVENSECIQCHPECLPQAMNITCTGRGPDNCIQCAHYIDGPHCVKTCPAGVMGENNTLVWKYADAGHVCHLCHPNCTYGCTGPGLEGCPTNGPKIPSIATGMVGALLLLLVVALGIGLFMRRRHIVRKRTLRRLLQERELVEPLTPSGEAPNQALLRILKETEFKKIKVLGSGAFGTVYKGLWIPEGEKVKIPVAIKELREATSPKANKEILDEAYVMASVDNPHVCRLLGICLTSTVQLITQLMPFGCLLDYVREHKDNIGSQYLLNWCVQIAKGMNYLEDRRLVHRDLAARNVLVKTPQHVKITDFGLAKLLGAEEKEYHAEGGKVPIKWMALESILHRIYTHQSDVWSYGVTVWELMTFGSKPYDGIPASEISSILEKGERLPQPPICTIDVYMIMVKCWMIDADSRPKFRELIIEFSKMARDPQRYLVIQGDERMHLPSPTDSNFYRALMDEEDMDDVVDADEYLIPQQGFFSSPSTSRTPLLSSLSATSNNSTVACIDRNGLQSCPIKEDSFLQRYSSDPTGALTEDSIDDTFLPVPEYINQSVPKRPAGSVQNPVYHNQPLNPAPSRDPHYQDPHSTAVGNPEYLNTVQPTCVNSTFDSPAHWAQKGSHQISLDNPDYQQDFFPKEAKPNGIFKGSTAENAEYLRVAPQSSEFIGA
Sequence of Follistatin-related protein 3 (Homo sapiens) (O95633 whole entry, looked up): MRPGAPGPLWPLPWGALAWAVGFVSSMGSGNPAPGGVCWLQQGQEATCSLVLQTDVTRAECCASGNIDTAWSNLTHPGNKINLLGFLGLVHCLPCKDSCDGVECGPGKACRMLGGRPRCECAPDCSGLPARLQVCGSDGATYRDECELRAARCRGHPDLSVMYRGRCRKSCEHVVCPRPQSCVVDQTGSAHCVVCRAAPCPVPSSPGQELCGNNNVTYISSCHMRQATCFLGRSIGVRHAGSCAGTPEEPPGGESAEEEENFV
Sequence of Dickkopf-related protein 1 (Homo sapiens) (O94907 whole entry, looked up): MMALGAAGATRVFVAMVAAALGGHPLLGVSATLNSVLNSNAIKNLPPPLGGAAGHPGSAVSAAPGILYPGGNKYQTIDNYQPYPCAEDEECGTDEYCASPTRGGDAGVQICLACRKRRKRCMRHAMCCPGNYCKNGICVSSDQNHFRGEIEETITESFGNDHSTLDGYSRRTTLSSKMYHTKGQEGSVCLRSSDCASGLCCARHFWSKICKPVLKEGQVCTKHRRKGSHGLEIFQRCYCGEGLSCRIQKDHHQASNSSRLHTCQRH

Turning to `CC(C)C[C@@H]1NC(=O)[C@H]2C[C@@H](C(=O)O)[C@@H](c3cccc(OCCO)c3)N2C1=O`, the composite z-score in [1] was 0.524; in [2], 0.0083; in assay [3], 0.677; in assay [5], 0.0039; in assay [6], 0.969; in assay [7], 0.193. Besides, the composite z-score was 1.2 in assay [8], 1.11 in [9] and 1.19 in assay [10]. Further, in [4], the z-score was 0.256 (inactive).

Regarding `O=C1c2ccccc2[C@@]2(Cc3ccccc3N(CC(F)(F)F)C2=O)[C@H](c2ccc(CO)cc2)N1Cc1ccccc1`, the composite z-score in assay [1] is -0.33; in assay [2], -0.449; in assay [3] it was -0.419; in assay [5], -0.0636; in assay [6], 0.387; in assay [7], -0.171. The composite z-score in assay [8] came out at 0.766; in assay [9], 0.309; in assay [10], 1.32. Besides, in [4], the z-score was -0.719 (inactive).

With `C=C(/C=C\CNS(=O)(=O)c1ccc(C)cc1)[C@H](O)[C@H]1CCCN1S(=O)(=O)c1ccccc1[N+](=O)[O-]`, the composite z-score in assay [1] is 0.0251; in assay [2], -0.142; in assay [3], -0.55; in [5], 0.598; in assay [6] it was 0.215; in [7] it was 0.629. The composite z-score was 0.122 in assay [8], 0.524 in assay [9] and 0.509 in assay [10]. For the same compound, the z-score in assay [4] was -0.465 (inactive).

Take `N#Cc1ccc(NN2C(C(O)c3ccc(B(O)O)cc3)C=CC3CN(c4ccccc4)C(=O)C32)cc1` (stereo not given): the composite z-score in assay [1] was 0.35; in [2] it was 0.0933; in [3], 0.584; in [5] it was -0.792; in assay [6], -0.824; in assay [7], -0.533. Besides, the composite z-score was -0.172 in [8], -0.445 in [9] and 0.462 in [10]. For the same compound, in assay [4], the z-score was 0.441 (inactive).

Consider `C=CCOC(=O)[C@@H]1[C@H]2C(=O)O[C@H](c3ccccc3)[C@H](c3ccccc3)N2[C@H](c2ccc(OCCOC(=O)[C@@H]3C[C@@H]4C(=O)N[C@@H](CC(C)C)C(=O)N4[C@@H]3c3ccc(O)cc3)cc2)[C@@]12C(=O)Nc1ccc(I)cc12`, for which the composite z-score in assay [1] is 1.03; in [2] it was -0.228; in assay [3], -0.355; in [5], 1.37; in assay [6], 1.28; in assay [7], 0.817. Moreover, the results for the composite z-score in assay [8], in assay [9] and in [10] were 1.42, 1.14 and 0.79, respectively. Further, the z-score in assay [4] is -0.771 (inactive).

On to `CC(C)(C)OC(=O)CC[C@]1(C(=O)N2CCOCC2)COC(c2ccc(OCCCO)cc2)=N1`, for which the composite z-score was 1.45 in assay [1]; 0.37 in assay [2]; 0.668 in [3]; 0.164 in assay [5]; -0.668 in assay [6]; 0.727 in assay [7]. Besides, the composite z-score in assay [8] was -0.87; in assay [9] it was -1.34; in [10], 0.309. For the same compound, in [4], the z-score is -0.713 (inactive).

As for `O=C1OC[C@@H](c2ccccc2)n2cc(/C=C/c3ccccc3)cc21`, the composite z-score in [1] was 0.753; in assay [2], -0.222; in [3], 0.0504; in [5], -0.256; in assay [6] it was -0.678; in assay [7] it was -0.609. Moreover, the composite z-score in assay [8] was -0.513; in assay [9], -0.161; in assay [10], 0.0778. For the same compound, the z-score in [4] is -1.55 (inactive).

As to `Cc1cccc([C@H]2C[C@H]3C(Br)=C[C@@]2(CO)C(=O)[C@]32CO2)c1`, the composite z-score in [1] was 0.259; in [2], 0.0578; in [3], 0.382; in assay [5], 1.01; in assay [6] it was 0.0353; in assay [7], -0.0766. The composite z-score in assay [8] was 0.159; in assay [9] it was -0.166; in assay [10], 0.55. Besides, in [4], the z-score was -0.34 (inactive).

As for `CN(C)C(=O)[C@]1(CCS(=O)(=O)c2ccccc2)N=C(c2ccc(OCCCO)cc2)O[C@@H]1c1ccccc1CN=[N+]=[N-]`, the composite z-score was 1.45 in assay [1]; -0.326 in [2]; 0.32 in [3]; 1.26 in assay [5]; 1.24 in assay [6]; -0.126 in assay [7]. In addition, the composite z-score was 0.425 in assay [8], -0.142 in [9] and 0.869 in assay [10]. In [4], the z-score was -0.153 (inactive).

For `CCCCCCc1nc(-c2ccc(OC)nc2)c(C)c2c1[Si](C(C)C)(C(C)C)OC2`, the composite z-score is -0.299 in assay [1]; -0.202 in [2]; -0.358 in [3]; -0.168 in assay [5]; -0.264 in assay [6]; 0.218 in [7]. In addition, the values for the composite z-score in assay [8], in assay [9] and in assay [10] were 0.565, 1.03 and 0.444, respectively. The z-score in [4] was -2 (inactive).

Take `CC1CC/C=C\[C@H]2OC34C=CCN(C(C)C)C(=O)[C@H]3N(C(C)CO)C(=O)[C@@H]4C2C(=O)O1` (stereo not given in full): the composite z-score is 0.048 in assay [1]; -0.27 in assay [2]; -0.335 in assay [3]; -0.171 in assay [5]; -0.297 in [6]; -0.467 in assay [7]. The figures for the composite z-score in assay [8], in assay [9] and in [10] were 0.0275, 0.165 and 0.727, respectively. Moreover, in [4], the z-score was -0.789 (inactive).

(Values after PubChem BioAssay.)
